Assay outcomes from PubChem.
A selection: hits, their analogues and other compounds. The true share with any hit is near 2%.
Mcl1 Bid PPI: disrupts binding of human Mcl-1 to Bid peptide; Q07820; TR-FRET Mcl-1/Bid-Dy647 peptide binding, 1536-well; inhibition, % at 21.7 µM; hit rate 0.97% among 220,000;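 active = compounds that cut the binding signal by more than half at the single screening dose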;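 also: His-tagged Mcl-1 with europium anti-His antibody binding Bid BH3 peptide; 0% = Mcl-1 plus peptide wells and 100% = peptide-only wells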
Target sequence (Q07820 whole entry, looked up): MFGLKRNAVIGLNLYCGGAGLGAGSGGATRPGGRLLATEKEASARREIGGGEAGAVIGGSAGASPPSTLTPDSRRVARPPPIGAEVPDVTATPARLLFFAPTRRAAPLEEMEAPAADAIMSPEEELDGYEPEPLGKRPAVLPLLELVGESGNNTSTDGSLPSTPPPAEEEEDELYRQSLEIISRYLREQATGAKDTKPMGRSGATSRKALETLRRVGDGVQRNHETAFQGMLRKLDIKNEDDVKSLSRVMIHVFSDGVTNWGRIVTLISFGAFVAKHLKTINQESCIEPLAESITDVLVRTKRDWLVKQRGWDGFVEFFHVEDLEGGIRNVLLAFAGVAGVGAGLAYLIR
MCL1 BIM primary: disrupts human MCL1 binding to BIM-BH3 peptide; Q07820; GST-MCL1 / FITC-Bim-BH3 fluorescence polarization; inhibition, % at 10.9 µM; hit rate 0.68% among 320,000;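 active = inhibition above the mean inhibition of all tested compounds plus 3 SD, set per campaign, cut at about 40% in these data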;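 also: 0% = DMSO wells and 100% = unlabeled Bim-BH3 peptide control; higher means more loss of mP so more displacement of Bim peptide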
Mcl-1 Bim block: disrupts Bim peptide binding to human Mcl-1; Q07820; Bead-based flow cytometry, Bim peptide-Mcl-1 binding; inhibition, % at 10 µM; hit rate 0.1% among 190,000; in the data active = inhibition above about 40%;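 also: 0% = no compound tracer wells and 100% = peptide blocker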
Mcl1-Noxa inh: Mcl-1/Noxa interaction inhibition. TR-FRET Mcl-1/Noxa peptide binding, 2 h. inhibition, % at 21.7 µM. hit rate 1.5% among 220,000. AID 1022;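 active = compounds that cut the protein-peptide binding signal by more than 50% relative to plate controls in a single-dose test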;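 also: His-tagged Mcl-1 with rhodamine Noxa BH3 peptide and terbium anti-His antibody; 0% = Mcl-1 plus Noxa peptide wells and 100% = peptide-only wells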
Numbers without * were called inactive; nt = no result shown.

SMILES	Mcl1 Bid PPI	MCL1 BIM primary	Mcl-1 Bim block	Mcl1-Noxa inh
O=C(COc1ccccc1Cl)Nc1ccc2c(c1)C(=O)NC2=O	nt	0	nt	nt
Cc1cccc(NC(=O)CNC(=O)CN2C(=O)NC3(CCCCC3C)C2=O)c1C (stereo unspecified)	nt	3	nt	nt
O=C(Cc1cccs1)Nc1ccc(-c2nnn(CC(=O)N3CCOCC3)n2)cc1	-36	37	-2	56*
COc1ccc(CCNc2nc(-c3sc(C)nc3C)cs2)cc1OC	73*	-5	0	60*
CCOc1ccc(NC(c2ccccn2)c2oc(CO)cc(=O)c2O)cc1 (stereo unspecified)	-73	28	-4	63*
COc1ccc(Cc2nc(-c3ccc(Br)cc3)no2)cc1	-6	-5	1	58*
CN1CCN(S(=O)(=O)c2ccc(NC(=S)NC(=O)c3ccc(Cl)cc3)cc2)CC1	2	nt	-7	84*
Nc1nn2c(-c3ccccc3)cc(=O)[nH]c2c1N=Nc1ccc(Br)cc1	36	nt	1	92*
COc1cccc(C(=O)Nc2ccc(Oc3cccc(C(F)(F)F)c3)nc2)c1	5	-2	nt	4
Cc1ccc(-n2[nH]c(C)c(C=Nc3ccc(S(=O)(=O)Nc4nccs4)cc3)c2=O)cc1C	35	-4	-3	61*
Clc1cncc(Cl)c1NNc1c2ccccc2nc2ccccc12	-9	4	-6	58*
CCOC(=O)N1CCC(N2CCN(S(=O)(=O)c3ccc(Cl)cc3)CC2)CC1	55*	-5	2	23
COC(=O)c1ccc(OCCCCN2CC(C)OC(C)C2)cc1 (stereo unspecified)	52*	-11	-1	32
Cc1[nH]n2c(=O)c3c(nc2c1-c1ccc(F)cc1)CCCC3	81*	1	4	4
Cc1cc(OCC(=O)Nc2ccc(N3CCN(C)CC3)cc2)ccc1Cl	nt	-8	nt	nt
CCCn1c(=O)n(C)c(=O)c2c(SCC(=O)Nc3cc(C)on3)nc(C(C)(C)C)nc21	nt	-4	nt	nt
Cc1noc(/C=C/N(C)C)c1S(=O)(=O)N1CCCC(C(=O)Nc2ccc(F)cc2F)C1 (stereo unspecified)	nt	-18	nt	nt
Cc1ccc(C(=O)C(NC(=O)c2ccco2)Nc2sc3c(c2C(N)=O)CCCC3)cc1 (stereo unspecified)	-22	-2	-2	16
Cc1cc(NC(=O)CN2CCCCCCC2)no1	64*	-8	-4	21
CCCOc1ncnc2c1[nH]c1ccccc12	-18	-1	0	86*
CC(=O)N1CCN(C(=O)c2ccc(NS(=O)(=O)c3ccc4[nH]c(=O)[nH]c4c3)cc2)CC1	nt	-3	nt	nt
CCC1CSC(Nc2ccc(C(=O)/C=C/c3cccc(C)c3)cc2)=N1 (stereo unspecified)	26	-9	0	85*
O=C(c1ccc2nsnc2c1)N1CCN(c2ccc([N+](=O)[O-])cc2)CC1	nt	-6	nt	nt
Cc1ccc(-c2cc(C(=O)Nc3ccccc3C)c3ccccc3n2)o1	12	16	-2	66*
CCCOc1ccc(C2C3=C(Nc4nc(N)[nH]c(=O)c42)c2ccccc2C3=O)cc1 (stereo unspecified)	-23	10	nt	49
SMILES	Mcl1 Bid PPI	MCL1 BIM primary	Mcl-1 Bim block	Mcl1-Noxa inh
CCOC(=O)Cc1csc(NC(=O)c2csc(C)c2)n1	-17	8	-5	8
CCN(CC)c1ccc(NC(=O)Cn2ncc3c(C)n(Cc4ccccc4F)c(C)c3c2=O)c(C)c1	65*	-13	3	64*
CC(/C=C/c1ccco1)=N/NC(=O)Cc1cccs1	5	21	-5	87*
Cc1ccc(C)c(S(=O)(=O)ON2C(=O)c3ccccc3C2=O)c1	-48	-8	-15	60*
CC1CN(Cc2ccccc2Cl)CC(C)O1 (stereo unspecified)	51*	-4	-3	33
Cc1cc(C(C)C)n2c(nc3ccccc32)c1C#N	-32	-5	0	12
NS(=O)(=O)c1ccc2c(c1)C1C=CCC1C(C1CC=CCC1)N2 (stereo unspecified)	-29	44*	1	22
CCc1cccc(CC)c1NC(=S)N1CCn2cccc2C1c1cccnc1 (stereo unspecified)	75*	8	22	17
CC12CCC(C(=O)Nc3ccccc3N3CCOCC3)(CC1=O)C2(C)C (stereo unspecified)	-8	4	1	4
Cc1nn(C(=O)Cn2ccc([N+](=O)[O-])n2)c(C)c1Cl	nt	1	nt	nt
COC(=O)N(NC(=O)C(O)(c1ccccc1)c1ccccc1)c1ccccc1	60*	-4	-6	16
CCOC(=O)c1ccc(NC(=O)CSCCC(=O)O)cc1	0	-2	68*	-8
O=C(N/N=C/c1ccc(O)c(O)c1)c1ccc(CSc2cccc3cccnc23)cc1	-6	15	-9	76*
O=C(Nc1ccc2c(c1)OCO2)c1cnn2c(C(F)(F)F)cc(-c3ccco3)nc12	-11	6	-2	5
O=C(CSc1nnc(SCc2ccccc2Cl)s1)N/N=C/c1c[nH]c2ccccc12	22	4	-8	26
Cc1cc(C)c(S(=O)(=O)NCc2cn3c(C)csc3n2)cc1C	3	3	0	76*
Cc1cccc(C)c1OCc1cc(C(=O)N(C)CCc2ccccn2)no1	nt	6	nt	nt
COCCN(CCOC)S(=O)(=O)c1ccc(C(=O)Nc2c(C)n(C)n(-c3ccccc3)c2=O)cc1	-18	-3	nt	102*
CCOC(=O)CSC1=NC(=O)/C(=C\c2ccc(OC(C)=O)cc2)S1	29	10	2	60*
O=S1(=O)CCC(NC(=S)N2CCOCC2)C1 (stereo unspecified)	-54	0	-2	2
O=C(CCSCCC(=O)NCc1ccco1)NCc1ccco1	-12	21	-4	54*
COc1ccc(CCNc2nc(=S)[nH]c3cc(OC)c(OC)cc23)cc1OC	-23	10	27	80*
O=C(CCN1CCN(c2ccccc2)CC1)N/N=C/c1ccc(O)c(O)c1O	-84	nt	9	77*
N#Cc1ccccc1NC(=O)COC(=O)CCc1ccccc1	nt	4	nt	nt
CCOC(=O)/C(C#N)=C1/C(=O)N(Cc2ccccc2)c2ccccc21	-14	nt	-3	16
SMILES	Mcl1 Bid PPI	MCL1 BIM primary	Mcl-1 Bim block	Mcl1-Noxa inh
COc1ccc(CNS(=O)(=O)c2cn(C)c(=O)n(C)c2=O)cc1	nt	5	nt	nt
CCN(c1ccc(NC(=O)COC(=O)CCc2cc(OC)c(OC)c(OC)c2)cc1)C(C)C	-11	nt	-6	59*
Cc1nn(-c2ccccc2)c(C)c1/C=C/C(=O)OCC(=O)Nc1ccc(S(N)(=O)=O)cc1	nt	7	nt	nt
O/N=C1/CCCSc2ccccc21	2	9	-2	86*
COc1ccc(NC2c3ncccc3C(=O)N2Cc2cccs2)cc1 (stereo unspecified)	-24	10	2	31
Cc1ccccc1OCC(=O)N/N=C/c1ccc([N+](=O)[O-])o1	3	18	-2	-7
CCn1c(SCC(=O)Nc2ccc(C)cc2)nnc1-c1ccc(O)cc1	-1	4	nt	13
